PubChem BioAssay (NCATS)
Records with an inconclusive call do not appear. Entries that show only a call come without a potency. Values without a mark were called inactive. Active and inactive are the calls of the source. Unless noted, the call rests on the fitted dose curve; in most records, active means well fitted curve in the direction sought with a large enough effect; inconclusive means small, poorly fitted or top-dose-only effect, or another doubt; inactive means no such curve, though single readings can be large; an effect the other way counts as inactive or inconclusive.

These compounds were tested against Calcium and integrin-binding protein 1 (Homo sapiens) (UniProt Q99828) (assay: Primary qHTS for Identification of Calcium Integrin Binding Protein 1 (CIB1) Competitor (AID 1508620;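 further: GST tagged CIB1 binding a fluorescein labelled alphaIIb integrin peptide tracer; top concentration of the series differs between compounds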)). Conditions: CIB1-GST / FITC-alphaIIb peptide fluorescence polarization; series mostly up to 57.7 µM.
Summary of the method: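 Fluorescence polarization competition: CIB1-GST (1 uM final) preincubated with compound 15 min at room temperature, then FITC-labeled alphaIIb peptide (100 nM final) added for another 15 min. Polarization read at Ex 480/Em 540.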

Chain of Calcium and integrin-binding protein 1 (Homo sapiens) (Q99828 whole entry, looked up): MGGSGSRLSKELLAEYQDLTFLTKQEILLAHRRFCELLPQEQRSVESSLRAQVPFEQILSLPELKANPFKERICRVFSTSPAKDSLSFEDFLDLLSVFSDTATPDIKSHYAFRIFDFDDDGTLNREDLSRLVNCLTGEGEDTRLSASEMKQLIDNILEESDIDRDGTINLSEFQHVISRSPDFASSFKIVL

Row | SMILES | Potency | activity change, negative = inhibition
1 | O=C(OC(C(F)(F)F)C(F)(F)F)N1CCN(Cc2cccc(Oc3ccccc3)c2)CC1 | inactive | 
2 | COc1cccc(CN(C(=O)CC(C)(C)C)C2CC(C(=O)N3CCNCC3)N(Cc3ccc4c(c3)OCO4)C2)c1 (configuration not stated) | inactive | 
3 | CCC(C)/C=C(C)/C=C/C1=CC2=CC(=O)C(C)(O)C(OC(C)=O)C2CO1 (configuration not stated) | inactive | 
4 | COc1cc(C)c(C(=O)OC2C(C)OC(OC3CCC(C)C4C3C=C(C)C3/C(C)=C\CC/C(C)=C/C5(C)C=C(C(=O)O)C(C)CC56OC(=O)/C(=C(\O)C34C)C6=O)C(O)C2O)c(OC)c1 (configuration not stated) | inactive | 
5 | CC(=O)OC/C(=C/C(=O)O)CC[C@@H]1C(CO)=CC[C@@H]2C(C)(C)CCC[C@@]12C | inactive | 
6 | COc1ccc(-c2ccn(CC[C@](C)(C(=O)NO)S(C)(=O)=O)c(=O)c2)c(F)c1 | inactive | 
7 | CCOC(=O)c1ccc(NC2CCCCC2)c(N)c1 | inactive | 
8 | N[C@@H](CC(=O)Nc1ccc(Oc2cc(F)c(F)cc2Br)cc1)C(=O)O | inactive | 
9 | COc1cc(Cc2cnc(N)nc2N)c(C(C)C)cc1OC | inactive | 
10 | COc1cc(O)cc2c1C(=O)OC(C)CCCCCCC2 (configuration not stated) | inactive | 
11 | CC(C)NC(=O)c1ccc(C#Cc2ccncc2)cn1 | inactive | 
12 | Cc1nnc(-c2ccc3occ(-c4ccc(S(C)=O)cc4)c3c2)o1 (configuration not stated) | inactive | 
13 | COc1cccc(Cn2ncc3c4sc(S(C)=O)cc4n(C)c3c2=O)c1 (configuration not stated) | inactive | 
14 | CCNC(=O)OC1CCN(c2nncc3cc(OC)c(OC)cc23)CC1 | inactive | 
15 | CC1(C)CC=C(C#Cc2ccccc2)c2cc(/C=C/c3ccc(C(=O)O)cc3)ccc21 | inactive | 
16 | COc1c(C)c(OCC=C(C)C)cc2c1CNC2=O | inactive | 
17 | COc1ccccc1CN[C@H]1CCCN[C@H]1c1ccccc1 | inactive | 
18 | NC[C@H]1CCC[C@@H](CNC(=O)[C@@H](Cc2c[nH]c3ccccc23)NC(=O)N2CCC3(C=Cc4ccccc43)CC2)C1 | inactive | 
19 | CC(=O)NCC1CN(c2ccc(-c3ccc(CNCc4cn[nH]n4)cc3)c(F)c2)C(=O)O1 (configuration not stated) | inactive | 
20 | COc1cnc(-c2ccc(Cn3c(CC(C)(C)C(=O)O)c(SC(C)(C)C)c4cc(OC[C@@H]5Cc6ccccc6N5C(C)=O)ccc43)cc2)nc1 | inactive | 

Row | SMILES | Potency | activity change, negative = inhibition
21 | CC(NC(=O)[C@H](Cc1ccccc1)NC(=O)OCc1ccccc1)C(=O)CF (some centres not stated) | inactive | 
22 | CC(=O)O[C@@H]1CC2C(C)(C)C(=O)C=C[C@]2(C)C2CC[C@]3(C)C(=CC(=O)[C@@H]3c3ccoc3)[C@@]21C (some centres not stated) | inactive | 
23 | COc1cccc(OC)c1-c1cc(C(=O)N[C@@H](CC(C)C)C(=O)O)nn1-c1ccnc2cc(Cl)ccc12 | inactive | 
24 | C/C=C(\C)C(=O)OC1CC2C(CC=C3CC(OC4CC(OC)C(OC5CC(OC)C(OC6CC(OC)C(OC7CC(OC)C(OC8CC(OC)C(OC9OC(CO)C(O)C(O)C9O)C(C)O8)C(C)O7)C(C)O6)C(C)O5)C(C)O4)CCC32C)C2(O)CCC(C(C)=O)C12C (configuration not stated) |  | 0.354% [at 12.4 µM]
25 | CCOc1ccc(-c2nn3ncccc3c2-c2ccc(S(C)(=O)=O)cc2)cc1 | inactive | 
26 | CN1CCc2cc(Cl)c(O)cc2[C@@H](c2cccc3c2OCC3)C1 | inactive | 
27 | CC(=O)O[C@@H]1C=C2[C@H](CC[C@@]3(C)[C@@]2(O)CC[C@H]2Cc4c([nH]c5ccccc45)[C@@]23C)O[C@@H]1C(C)(C)O | inactive | 
28 | O=C(NC/C=C/CN1CCN(c2cccc(Cl)c2Cl)CC1)c1ccc(-c2ccccn2)cc1 | inactive | 
29 | CCCNCCOc1ccc(NC(=O)c2c[nH]c3c2C(=O)CCC3)cc1F | inactive | 
30 | Cc1onc(-c2c(Cl)cccc2Cl)c1CC(=O)NCc1ccc(OCC(F)(F)F)nc1 | inactive | 
31 | CCC(=O)N1CCc2cc(OC)c(O)cc2C1 | inactive | 
32 | COc1ccccc1N1CCN(CCCCNC(=O)c2ccc(-c3cscn3)cc2)CC1 | inactive | 
33 | Oc1ccccc1-c1cc(-c2ccccc2F)[nH]n1 | inactive | 
34 | CCCSc1nc(NC2CC2c2ccc(F)c(F)c2)c2nnn(C3CC(OCCO)C(O)C3O)c2n1 (configuration not stated) | inactive | 
35 | CC(C)[C@@](O)(c1ccc2cc(OC(F)F)c(OC(F)F)cc2c1)c1cn[nH]n1 | inactive | 
36 | COC(=O)c1[nH]c(=O)c2ccccc2c1-c1ccc[nH]1 | inactive | 
37 | CC[C@@H]1C(=O)O[C@]23C=C[C@@H]4C(C(=O)OC)=CO[C@H](O[C@@H]12)[C@@H]43 | inactive | 
38 | CC[C@@H](C)[C@H](N)C(=O)N1Cc2ccccc2C1 | inactive | 
39 | Cc1ccc(COC(=O)N2CC[C@@H](CNc3ncccn3)[C@@H](F)C2)cc1 | inactive | 

Each compound was assayed against Cytochrome P450 2D6 (Homo sapiens) (UniProt P10635) (assay: Cytochrome P450 family 2 subfamily D member 6 (CYP2D6) small molecule antagonists: luciferase biochemical (cell-free) qHTS assay (AID 1645840; active means well fitted curve in the direction sought with a large enough effect in the repeat runs; an effect the other way counts as inactive or inconclusive; further: nearly all actives have a fitted effect of over 55% in size; further: potency means the concentration at half of the fitted maximal effect)). Conditions: P450-Glo CYP2D6 enzyme, luciferin luminescence, 1 h; series mostly up to 57.4 µM.
Summary of the method: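 P450-Glo CYP2D6 system: proluciferin substrate converted by enzyme to luciferin, read by luminescence proportional to activity. Enzyme-substrate mix with compound 10 min at room temperature, then NADPH regeneration 1 h before detection reagent.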

Chain of Cytochrome P450 2D6 (Homo sapiens) (P10635 whole entry, looked up): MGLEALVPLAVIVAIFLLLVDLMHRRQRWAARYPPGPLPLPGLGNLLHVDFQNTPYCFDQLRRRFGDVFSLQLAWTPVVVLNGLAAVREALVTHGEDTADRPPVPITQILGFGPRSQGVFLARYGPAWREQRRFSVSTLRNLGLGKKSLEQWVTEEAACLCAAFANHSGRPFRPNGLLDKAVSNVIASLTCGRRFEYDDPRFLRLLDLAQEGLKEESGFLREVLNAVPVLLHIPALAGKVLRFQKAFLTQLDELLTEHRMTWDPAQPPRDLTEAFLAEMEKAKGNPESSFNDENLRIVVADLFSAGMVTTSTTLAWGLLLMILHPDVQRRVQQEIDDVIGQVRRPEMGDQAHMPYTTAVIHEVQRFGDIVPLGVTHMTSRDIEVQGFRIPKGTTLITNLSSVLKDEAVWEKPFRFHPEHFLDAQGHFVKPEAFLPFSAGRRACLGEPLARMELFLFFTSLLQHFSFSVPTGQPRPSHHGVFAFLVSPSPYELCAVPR

Row | SMILES | Potency
40 | O=C(OC(C(F)(F)F)C(F)(F)F)N1CCN(Cc2cccc(Oc3ccccc3)c2)CC1 | 1.51 µM (active)
41 | COc1cccc(CN(C(=O)CC(C)(C)C)C2CC(C(=O)N3CCNCC3)N(Cc3ccc4c(c3)OCO4)C2)c1 (configuration not stated) | 26.8 µM (active)
42 | COc1ccc(-c2ccn(CC[C@](C)(C(=O)NO)S(C)(=O)=O)c(=O)c2)c(F)c1 | inactive
43 | CCOC(=O)c1ccc(NC2CCCCC2)c(N)c1 | 9.52 µM (active)
44 | N[C@@H](CC(=O)Nc1ccc(Oc2cc(F)c(F)cc2Br)cc1)C(=O)O | inactive
45 | COc1cc(Cc2cnc(N)nc2N)c(C(C)C)cc1OC | inactive
46 | CC(C)NC(=O)c1ccc(C#Cc2ccncc2)cn1 | inactive
47 | Cc1nnc(-c2ccc3occ(-c4ccc(S(C)=O)cc4)c3c2)o1 (configuration not stated) | inactive
48 | COc1cccc(Cn2ncc3c4sc(S(C)=O)cc4n(C)c3c2=O)c1 (configuration not stated) | 10.7 µM (active)
49 | CCNC(=O)OC1CCN(c2nncc3cc(OC)c(OC)cc23)CC1 | 16.9 µM (active)
50 | CC1(C)CC=C(C#Cc2ccccc2)c2cc(/C=C/c3ccc(C(=O)O)cc3)ccc21 | inactive
51 | COc1ccccc1CN[C@H]1CCCN[C@H]1c1ccccc1 | 1.07 µM (active)
52 | NC[C@H]1CCC[C@@H](CNC(=O)[C@@H](Cc2c[nH]c3ccccc23)NC(=O)N2CCC3(C=Cc4ccccc43)CC2)C1 | 10.5 µM (active)
53 | CC(=O)NCC1CN(c2ccc(-c3ccc(CNCc4cn[nH]n4)cc3)c(F)c2)C(=O)O1 (configuration not stated) | inactive
54 | COc1cnc(-c2ccc(Cn3c(CC(C)(C)C(=O)O)c(SC(C)(C)C)c4cc(OC[C@@H]5Cc6ccccc6N5C(C)=O)ccc43)cc2)nc1 | inactive
55 | COc1cccc(OC)c1-c1cc(C(=O)N[C@@H](CC(C)C)C(=O)O)nn1-c1ccnc2cc(Cl)ccc12 | 23.9 µM (active)
56 | CCOc1ccc(-c2nn3ncccc3c2-c2ccc(S(C)(=O)=O)cc2)cc1 | 1.07 µM (active)
57 | CN1CCc2cc(Cl)c(O)cc2[C@@H](c2cccc3c2OCC3)C1 | 0.477 µM (active)
58 | O=C(NC/C=C/CN1CCN(c2cccc(Cl)c2Cl)CC1)c1ccc(-c2ccccn2)cc1 | 1.2 µM (active)
59 | CCCNCCOc1ccc(NC(=O)c2c[nH]c3c2C(=O)CCC3)cc1F | inactive
60 | Cc1onc(-c2c(Cl)cccc2Cl)c1CC(=O)NCc1ccc(OCC(F)(F)F)nc1 | 19 µM (active)
61 | CCC(=O)N1CCc2cc(OC)c(O)cc2C1 | 16.9 µM (active)
62 | COc1ccccc1N1CCN(CCCCNC(=O)c2ccc(-c3cscn3)cc2)CC1 | 6.01 µM (active)
63 | Oc1ccccc1-c1cc(-c2ccccc2F)[nH]n1 | inactive
64 | CCCSc1nc(NC2CC2c2ccc(F)c(F)c2)c2nnn(C3CC(OCCO)C(O)C3O)c2n1 (configuration not stated) | 21.3 µM (active)
65 | CC(C)[C@@](O)(c1ccc2cc(OC(F)F)c(OC(F)F)cc2c1)c1cn[nH]n1 | 1.69 µM (active)
66 | CC[C@@H](C)[C@H](N)C(=O)N1Cc2ccccc2C1 | 13.5 µM (active)
67 | Cc1ccc(COC(=O)N2CC[C@@H](CNc3ncccn3)[C@@H](F)C2)cc1 | 16.9 µM (active)
